The full list was thinned out, with hits kept by preference.
AmpC detergent: AmpC beta-lactamase inhibition with detergent present | AmpC hydrolysis of nitrocefin, absorbance 480 nm, 0.01% Triton | Potency, µM (highest dose often 114 µM), inactives show top-dose activity change, negative = inhibition, most hits filed as inhibitors | 370,000 tested, 0.041% active | AID 485294;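 also: potency is read from the fitted curve at half-maximal effect; 0% = no-compound wells and -100% = no-enzyme wells; nearly all actives have a fitted effect of over 25% in size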
Target sequence (P00811 whole entry, looked up): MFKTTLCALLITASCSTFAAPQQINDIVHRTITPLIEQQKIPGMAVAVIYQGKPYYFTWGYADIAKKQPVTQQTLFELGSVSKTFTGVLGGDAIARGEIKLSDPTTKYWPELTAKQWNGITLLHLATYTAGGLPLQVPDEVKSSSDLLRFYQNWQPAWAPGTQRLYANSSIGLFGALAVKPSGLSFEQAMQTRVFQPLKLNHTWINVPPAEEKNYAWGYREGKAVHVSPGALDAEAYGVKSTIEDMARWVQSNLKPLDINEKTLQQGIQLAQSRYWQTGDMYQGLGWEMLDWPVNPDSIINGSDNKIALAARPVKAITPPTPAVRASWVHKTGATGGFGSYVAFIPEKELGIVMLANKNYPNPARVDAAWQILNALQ
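20 mM phosphate pH 7.0 + 0.01% (detergent screen) or 0.0001% Triton X-100; 5.3 nM AmpC reagent; cpd preinc 15 min RT; nitrocefin (800 uM stock) to start; A480 q20 s × 4 min; Activity was normalised to no-enzyme and no-compound control wells.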
AmpC inh no detg: AmpC beta-lactamase inhibition without detergent; P00811; AmpC nitrocefin hydrolysis, absorbance 480 nm, 0.0001% Triton; Potency, µM (highest dose often 57.1 µM), inactives show top-dose activity change, negative = inhibition, actives largely listed as inhibitors; 330,000 tested, 0.52% active; AID 485341;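 also: potency is read from the fitted curve at half-maximal effect; plate controls were no compound for no effect and no enzyme for full effect; nearly all actives have a fitted effect of over 20% in size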
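20 mM phosphate pH 7.0 + 0.01% (detergent screen) or 0.0001% Triton X-100; 5.3 nM AmpC reagent; cpd preinc 15 min RT; nitrocefin (800 uM stock) to start; A480 q20 s × 4 min; Activity was normalised to no-enzyme and no-compound control wells.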
SARS PLP yeast: blocks SARS-CoV papain-like protease in a yeast assay; S. cerevisiae expressing SARS-CoV PLpro, growth rescue; AID 485353; Potency, µM (top dose mostly 32.9 µM), for the others: at the top dose activity, positive = growth rescue, actives largely listed as activators; 330,000 tested, 0.19% active; calls by dose curve; also: potency is read from the fitted curve at half-maximal effect; 0% is about no effect; nearly all actives have a fitted effect of over 55% in size
CHX counter: counter-screen for Shiga toxin inhibitors: cycloheximide protein synthesis inhibition. cell reporter, cycloheximide protein synthesis inhibition counterscreen. max response, %. 300,000 tested, 12% active. AID 2314; in the data active = max response mostly above about 13%, no sharp cut-off; inactive = mostly below about 14%; also: read at 38.3 µM for the half of the compounds with a filed dose; 0% is about no effect
Shiga inhibitor: inhibitors of Shiga toxin in Vero cells; Vero cells, Shiga toxin protein synthesis inhibition reporter; inhibition, % at 38.7 µM; 290,000 tested, 9.2% active; AID 2315; in the data active = inhibition mostly above about 28%, no sharp cut-off; inactive = mostly below about 43%; also: 0% is about no effect
AMA1 RON2 block: disrupts binding of P. falciparum AMA1 to RON2; AlphaScreen AMA1-biotinylated RON2 peptide binding; 360,000 tested, 0.2% active; Potency, µM (series often up to 58.2 µM), inactives show top-dose activity change, negative = inhibition, usual class: inhibitors;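 also: potency is read from the fitted curve at half-maximal effect; 0% = vehicle wells and -100% = peptide control; nearly all actives have a fitted effect of over 45% in size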
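AMA1 (3D7) with his tag at 25 nM final met compounds first, then biotinylated RON2 peptide at 25 nM; detection used donor plus acceptor beads, 10 µg/mL apiece, read by AlphaScreen after 30 min at room temperature.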
The depositor's hits bear a star; ? = inconclusive; . = not tested or not shown; ! = a repeat was not active; [ ] = another dose, or the depositor's remark. Unless noted, calls follow the shape of the dose curve; as a rule, active = well fitted curve in the direction sought with a large enough effect; inconclusive = small, poorly fitted or top-dose-only effect, or another doubt; inactive = no such curve, though single readings can be large; an effect the other way counts as inactive or inconclusive.

SMILES	AmpC detergent	AmpC inh no detg	SARS PLP yeast	CHX counter	Shiga inhibitor	AMA1 RON2 block
CCCc1cc(=O)oc2cc(C)cc(OCC(=O)NC3CCN(Cc4ccccc4)CC3)c12	-11.3%	-8.7%	7.3%	-1.2	3.1	31.8%
O=C(COc1ccccc1Cl)NCCNC(=O)c1ccco1	?	-15.3%	-9.5%	-1.0	3.6	8.2%
CN(C)CCCN(C(=O)c1ccc(S(=O)(=O)N2CCOCC2)cc1)c1nc2cc3c(cc2s1)OCO3	-2.7%	77.5%	-4.2%	-2.0	-3.3	1.9%
CC(NC(=O)c1cc2ccccc2o1)c1ccccc1 (stereo not drawn)	-3.1%	-23.5%	0.1%	-2.5	10.2	-1.4%
Cc1cccc(Nc2nc(CC(=O)O)cs2)c1	-0.8%	-30.7%	-11.1%	41.5*	104.9*	2.7%
O=C(NC1CC1)c1cc(=O)c2ccccc2o1	-1.4%	-11.4%	3.9%	-2.5	-15.7	6.8%
COc1ccc(NC(=O)c2cc3ccccc3o2)cn1	-12.3%	-27.8%	-6.2%	36.2*	.	4.8%
O=C(CSc1nc(-c2ccccc2)cs1)N1CCN(C(=O)c2ccco2)CC1	-5.0%	54.9%	-1.6%	18.2*	12.6	9.2%
CN(Cc1nc(CCc2ccccc2)no1)Cc1cccs1	3.1%	3.4%	0.6%	15.7*	25.2	5.0%
CSc1ccc(CNc2ccccc2)cc1	-3.3%	-34.8%	0.7%	29.2*	61.3*	.
O=C(Nc1ccc(Br)cc1)c1cc(-c2ccc3c(c2)OCO3)on1	-7.1%	-14.0%	-3.0%	13.3*	33.2	-5.2%
Cc1ccc(NC(=O)C(Cc2ccccc2)NS(=O)(=O)c2ccc3c(c2)oc(=O)n3C)c(Cl)c1 (stereo not drawn)	-10.4%	.	.	.	.	.
CC(=O)Nc1cc2nn(-c3ccccc3)nc2cc1C	-12.1%	0.0%	-4.4%	59.4*	82.9*	-1.5%
COC(=O)[C@]12CCCCC=C1N(CCC1=CCCCC1)C(=O)[C@H](CC(=O)NCCc1ccccc1OC)C2	.	.	.	.	.	-12.4%
O=C(Cc1sc(Nc2ccccc2)nc1-c1ccccc1)NCc1ccccc1	9.5%	-12.3%	0.3%	31.0*	63.5*	-17.6%
Cc1nc(N)sc1C(=O)N/N=C/c1ccco1	-4.3%	-10.8%	11.9%	-3.6	1.7	9.4%
Nc1c(C(=O)Nc2ccccc2)nnn1-c1ccc2c(c1)OCCO2	2.3%	-17.5%	-29.4%	34.0*	73.8*	6.6%
CCCC(c1nnnn1C(C)(C)CC)N1CCN(C2CCCC2)CC1 (stereo not drawn)	?	-4.7%	9.7%	12.6	27.4	-9.2%
C=CCOC(=O)C1=C(C)NC(SCC(=O)Nc2ccc(C)c(Cl)c2)=C(C#N)C1c1ccco1 (stereo not drawn)	?	7.94µM*	-0.4%	-3.8	17.7	-1.0%
NC(=O)COc1ccccc1C1=NO[C@@](CC(=O)O)(C(=O)Nc2ccc3c(c2)OCCO3)C1	-1.8%	-6.5%	0.9%	19.2*	30.5	0.0%
Cc1nn(C(=O)c2ccco2)c(C)c1Sc1ccc([N+](=O)[O-])cc1	3.8%	-21.9%	-2.8%	-2.7	-6.1	1.7%
Cc1ccc(/C=N/Nc2nnc(Cl)c3ccccc23)cc1	?	167.8%	-50.2%	46.4*	46.3*	?
CCCOc1ccc(/C=N/Nc2ccccn2)cc1OC	-6.1%	-14.7%	2.3%	49.7*	87.7*	-10.5%
O=C(CSc1nc(C2CC2)nc2ccccc12)N1c2ccccc2Sc2ccccc21	-1.5%	0.316µM*	-1.3%	-1.6	-6.7	0.9%
COc1ccc(COc2cccc(C=O)c2)cc1	6.0%	-13.9%	5.3%	.	.	29.0%
SMILES	AmpC detergent	AmpC inh no detg	SARS PLP yeast	CHX counter	Shiga inhibitor	AMA1 RON2 block
CC(Oc1ccccc1)C(=O)OCC(=O)NC(=O)NC1CCCCC1 (stereo not drawn)	?	-11.8%	-2.6%	.	.	-0.9%
C/C(=N\NC(=O)c1ccncc1)c1ccc(N(C)C)cc1	0.5%	-4.5%	-4.6%	13.6	7.1	33.8%
Cc1ccccc1/C=C1\OC(=O)c2ccccc21	-10.0%	75.2%	4.4%	20.4*	40.3*	1.0%
CC(=O)N1CCN(CC(=O)Nc2c(Cl)cccc2Cl)CC1	-8.0%	-14.7%	6.6%	6.4	-7.1	0.6%
CC(C)C[C@H](NP(=O)(O)O[C@@H]1O[C@@H](C)[C@H](O)[C@@H](O)[C@H]1O)C(=O)N[C@@H](Cc1c[nH]c2ccccc12)C(=O)O	-15.4%	-2.1%	.	.	.	30.0%
Cc1cccc(-c2nc(C#N)c(N3CCC(C)CC3)o2)c1	1.2%	-1.8%	4.1%	1.7	-8.8	18.3%
COc1ccc(NCC(=O)N/N=C/c2cc([N+](=O)[O-])ccc2N2CCCC2)cc1	-11.7%	-40.9%	-0.6%	8.6	12.5	27.2%
Cc1ccc(-c2csc(NC(=O)C3CCN(S(=O)(=O)c4cccs4)CC3)n2)cc1	-4.1%	-30.8%	-0.5%	-2.8	-3.5	30.6%
CN1CCN(c2nc3c(c(=O)n(C)c(=O)n3C)n2CC(N)=O)CC1	31.6µM*	-15.3%	10.6%	3.5	-2.4	24.3%
Cc1ccsc1C(=O)OCC(=O)N1CCN(C(=O)c2ccco2)CC1	-13.6%	-2.6%[11.4 µM]	0.4%	33.4	26.3*	-16.0%
C[C@H](N)c1nnc(SCC(=O)N(C)C)o1	0.2%	-1.3%	-0.7%	16.8*	17.4	8.1%
Cc1cc(=O)oc2c3c(cc(OCC(=O)NCc4ccco4)c12)OC(C)(C)CC3	?	40.1%	-7.9%	30.2*	33.2*	6.7%
Cc1c(Cl)cccc1NC(=O)CNC(=O)c1ccco1	?	-8.5%	-7.6%	-1.4	-2.8	9.5%
COc1ccc(/C=C2\CCC/C(=C\C=N\N(C)C)C2=O)cc1	-2.8%	7.8%	-8.5%	27.7*	40.7	?
CC(=O)Nc1ccc(NC(=O)CC2SC(=O)N(CC(=O)c3ccccc3)C2=O)cc1 (stereo not drawn)	-7.3%	-19.5%	-2.8%	2.3	4.2	0.1%
COC(=O)c1ccc(C(=O)NC(=S)Nc2nc3c(s2)CC(C)CC3)cc1 (stereo not drawn)	-12.3%	-21.6%	5.5%	27.0*	6.6	20.0%
O=C(C1CCN(S(=O)(=O)c2c(Cl)cccc2Cl)CC1)N1CCCC1	.	5.0%	0.5%	.	.	-26.3%
COc1ccc(-c2coc3cc(O)cc(O)c3c2=O)cc1	-7.2%	-17.8%	-42.3%	49.8*	93.5*	0.0%
Clc1ccc(CCNc2nc3ccccc3n3nnnc23)cc1	4.5%	-11.6%	0.1%	4.1	7.6	-0.7%
COc1ccccc1NC(=O)c1sc2ncn(Cc3ccc(C)cc3)c(=O)c2c1C	-3.8%	0.316µM*	-4.4%	-3.9	10.2	-3.4%
CCOC(=O)c1sc(NC(=O)c2sccc2C)cc1C	1.9%	-30.1%	-18.1%	62.8*	70.0*	13.9%
COc1cnn(-c2ccc(C)cc2)c(=O)c1Br	-2.6%	1.2%	3.7%	39.3*	61.1	1.3%
Cn1c(=O)[nH]c(NC2CCCCC2)c([N+](=O)[O-])c1=O	2.2%	-0.5%	1.2%	-1.9	-3.6	7.3%
